# Hck Nef HTS: human Hck-Nef kinase inhibition | inhibition, % at 20 µM | Recombinant Hck-YEEI plus Nef, Z-Lyte FRET kinase assay | 220,000 tested, 0.68% active | P08631;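 active means Hck-Nef kinase inhibition above about 50%, limit read from the data; inactive means inhibition below that limit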;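 further: 0% = DMSO with Hck plus Nef and 100% = Hck alone without Nef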
# Mcl1 Bid PPI: disrupts binding of human Mcl-1 to Bid peptide; Q07820; TR-FRET Mcl-1/Bid-Dy647 peptide binding, 1536-well; inhibition, % at 21.7 µM; 220,000 tested, 0.97% active;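 active means compounds that cut the binding signal by more than half at the single screening dose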;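 further: His-tagged Mcl-1 with europium anti-His antibody binding Bid BH3 peptide; 0% = Mcl-1 plus peptide wells and 100% = peptide-only wells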
# Target sequence (Q07820 whole entry, looked up): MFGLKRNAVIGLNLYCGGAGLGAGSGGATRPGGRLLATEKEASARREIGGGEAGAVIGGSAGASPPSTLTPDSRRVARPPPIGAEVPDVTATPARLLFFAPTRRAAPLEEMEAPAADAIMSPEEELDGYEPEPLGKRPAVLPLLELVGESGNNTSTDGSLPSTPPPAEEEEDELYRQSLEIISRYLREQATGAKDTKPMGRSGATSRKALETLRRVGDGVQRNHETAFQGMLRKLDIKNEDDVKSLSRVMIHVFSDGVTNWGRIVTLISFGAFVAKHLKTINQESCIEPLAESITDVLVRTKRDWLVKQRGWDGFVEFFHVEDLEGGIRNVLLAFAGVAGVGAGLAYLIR
# Mcl1-Noxa inh: Mcl-1/Noxa interaction inhibition; Q07820; TR-FRET Mcl-1/Noxa peptide binding, 2 h; inhibition, % at 21.7 µM; 220,000 tested, 1.5% active; AID 1022;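 active means compounds that cut the protein-peptide binding signal by more than 50% relative to plate controls in a single-dose test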;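 further: His-tagged Mcl-1 with rhodamine Noxa BH3 peptide and terbium anti-His antibody; 0% = Mcl-1 plus Noxa peptide wells and 100% = peptide-only wells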
# Mcl-1 Bim block: human Bim-Mcl-1 interaction inhibition; Q07820; Bead-based flow cytometry, Bim peptide-Mcl-1 binding; inhibition, % at 10 µM; 190,000 tested, 0.1% active; AID 1009; in the data active means inhibition above about 40%;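 further: 0% = no compound tracer wells and 100% = peptide blocker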
# 14-3-3 Bad inh: disrupts binding of bovine 14-3-3 zeta to phospho-Bad peptide | P63103 | TR-FRET 14-3-3zeta/Dy647-pBad peptide displacement, 1 h | inhibition, % at 21.7 µM | 220,000 tested, 0.71% active;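 active means inhibition above about 70%, limit read from the data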;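 further: 0% = full 14-3-3 plus peptide FRET controls and 100% = background without 14-3-3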
# Target sequence (P63103 whole entry, looked up): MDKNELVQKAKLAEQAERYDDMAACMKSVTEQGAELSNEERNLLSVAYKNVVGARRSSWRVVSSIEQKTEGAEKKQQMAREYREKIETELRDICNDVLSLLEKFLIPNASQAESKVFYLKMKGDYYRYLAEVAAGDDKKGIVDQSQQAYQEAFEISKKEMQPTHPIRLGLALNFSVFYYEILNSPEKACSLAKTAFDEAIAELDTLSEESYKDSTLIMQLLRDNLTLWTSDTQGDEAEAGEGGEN
# eIF4E 4G PPI: eIF4E/eIF4G interaction inhibition in translation initiation; P63073+Q04637; TR-FRET eIF4E-eIF4GI(517-606) binding, 2 h; AID 782; inhibition, % at 21.7 µM; 220,000 tested, 0.37% active;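 active means inhibition above about 30%, limit read from the data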;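 further: 0% = full FRET control wells and 100% = background wells lacking eIF4GI fragment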
# The depositor's hits bear a star; . = no result shown; [ ] = dose if it differs, or a comment. Rows were chosen to be rich in hits. Some 3.5% of all compounds tested hit in one or more screens of this group.
SMILES,Hck Nef HTS,Mcl1 Bid PPI,Mcl1-Noxa inh,Mcl-1 Bim block,14-3-3 Bad inh,eIF4E 4G PPI
CCN(CC)c1ccc(/C=C2\CCC(/C=C(\C#N)C(=O)Nc3ccccc3F)=C2N2CCOCC2)cc1,-14.6,-8.4,24.9,9.0,-1.6,1.4
O=C(O)CC(=O)NC12CC3CC(CC(C3)C1)C2,-0.3,13.8,12.8,0.0,10.8,4.3
COc1ccc(/C=C(\C#N)C(=O)Nc2cc(C)c(Cl)cc2OC)cc1O,44.0,9.9,70.7*,.,63.8,16.2
COc1cc(C)ccc1OCCCCN1CC(C)OC(C)C1 (stereo not drawn),0.1,51.6*,29.4,-2.0,25.4,5.3
CC(C)(O)C1Cc2cc(/C=C/C(=O)O)c(O)cc2O1 (stereo not drawn),16.4,-24.8,61.0*,-6.0,31.6,61.9*
COc1ccc(-c2cc(-c3nnc(COC(=O)c4ccncc4)o3)c3ccccc3n2)cc1OC,10.6,-5.6,5.5,9.0,-24.7,-2.3
C/C(=N/O)c1ccc2c(c1)OCCOCCOc1cc(/C(C)=N/O)ccc1OCCOCCO2,-1.7,21.1,59.3*,0.0,24.2,0.8
OCCN(Cc1ccccc1)Cc1ccc(Cl)cc1Cl,1.8,38.2,7.4,0.0,87.2*,3.6
COc1ccc(-c2nn3c(-c4ccco4)nnc3s2)cc1OC,0.4,-29.9,35.4,20.0,.,.
Cc1csc(NC(=O)c2ccncc2)n1,20.7,7.5,64.1*,.,43.1,2.5
COc1ccccc1N(CC(=O)NCc1ccccc1)C(=O)CCC(=O)Nc1ccccn1,2.1,0.4,1.0,-16.0,2.5,-0.1
CC1(C)CC(=O)C/C(=N\NC(=S)NCc2ccccc2)C1,16.0,-54.1,10.8,2.0,-18.8,-2.9
O=C(Nc1cccc(-c2csc(-c3ccccc3)n2)c1)c1cccs1,-1.2,96.3*,-7.8,1.0,-1.8,-6.6
O=c1ccc(Cl)n[nH]1,23.3,-32.9,-0.5,.,-4.5,3.8
NS(=O)(=O)c1ccc(CCN=Cc2ccccc2O)cc1,-4.4,-22.1,1.1,-4.0,-17.3,6.7
O=C(c1ccco1)N1CCN(C(c2ccc(Cl)cc2)c2nnnn2CC2CCCO2)CC1 (stereo not drawn),1.6,54.6*,15.4,-6.0,81.0*,-2.8
CC1(C)CC(=O)C(C=NCCN2CCN(CCc3ccccc3)CC2)=C(O)C1,7.6,-8.1,14.1,51.0*,-5.0,5.5
COc1ccc(C(=O)N2CCN(S(=O)(=O)c3ccc(C)cc3)CC2)cc1S(=O)(=O)N1CCOCC1,15.1,-19.1,4.1,.,-0.9,61.6*
COc1ccccc1NC(=O)c1c(Nc2ccccc2C)sc(C(=O)Nc2cccc(Cl)c2)c1N,0.8,-26.2,-1.9,-4.0,5.6,22.1
O=S(=O)(Nc1ccc2nc(-c3ccc(Br)o3)[nH]c2c1)c1ccccc1,2.3,-29.8,52.1*,-1.0,-7.1,10.6
O=C(CSc1nnc(-c2ccc(C(F)(F)F)cn2)s1)c1ccc(Cl)cc1,35.5,-9.5,3.6,.,-4.7,-2.3
CC(=O)C1=C(C)NC(=O)NC1c1ccc(Cl)cc1 (stereo not drawn),25.0,-32.1,53.9*,0.0,2.3,1.6
CCOC(=O)N1CCC(N2CCN(S(=O)(=O)c3ccc4ccccc4c3)CC2)CC1,4.8,26.7,8.0,0.0,70.5*,-5.2
Cn1c(O)c(N=Nc2nc(-c3ccccc3)cs2)c2ccccc21,6.6,-51.5,-21.2,-4.0,-6.1,-3.7
COc1ccc(C(=O)Nc2cccc(C)c2)cc1S(=O)(=O)N1CCOCC1,5.9,76.0*,3.0,0.0,-6.5,-4.3
SMILES,Hck Nef HTS,Mcl1 Bid PPI,Mcl1-Noxa inh,Mcl-1 Bim block,14-3-3 Bad inh,eIF4E 4G PPI
COc1ccc(N=Nc2ccc(O)c3ncccc23)cc1,20.7,72.9*,-1.6,.,3.3,-11.6
COc1cccc(C(=O)Nc2ccc(N(C)C)cc2)c1OC,0.2,-42.4,65.1*,-5.0,-15.2,7.9
CC(C)(C)C(=O)Nc1sc2c(c1C(=O)Nc1ccccn1)CCCC2,18.2,-9.5,-1.7,-1.0,-1.2,-1.0
CC(C)NC(=O)c1ccc(CNC(=O)OCC(F)(F)F)cc1,0.3,-14.1,-5.1,-2.0,24.4,-1.9
COc1ccc(-c2nn(-c3ccccc3)cc2/C=C(/C#N)C(N)=O)cc1[N+](=O)[O-],7.3,65.3*,27.9,-1.0,44.6,7.8
O=C(Nc1ccc(-c2nc3cc(NC(=O)c4cccs4)ccc3o2)cc1)c1cccs1,3.3,11.5,2.4,1.0,73.8*[fluorescence artefact?],-43.8
COc1ccc(/C=C2\C(=O)N(c3c(Cl)cc(Cl)cc3Cl)N=C2NC(=O)c2cccc([N+](=O)[O-])c2)cc1,3.4,24.3,106.4*,0.0,1.5,7.4
CC(C)(C)n1nnnc1C(c1cccnc1)N1CCN(c2cccc(C(F)(F)F)c2)CC1 (stereo not drawn),-4.3,58.0*,30.6,11.0,57.9,3.8
CCn1cc(/C=N/NC(=O)c2cc3c(ccc4ccccc43)o2)c2ccccc21,3.8,-16.4,-4.1,-1.0,-8.4,-14.0
O=C(NCc1ccco1)c1ccc2c(=O)n(Cc3ccco3)c(SCC(=O)N3CCCC3)nc2c1,5.3,0.0,54.0*,-2.0,-2.8,4.8
COc1ccc(-c2ncccc2OC(=O)C23CC4CC(CC(C4)C2)C3)cc1,0.0,29.6,26.7,-7.0,53.3,-0.9
CCc1cc(C(c2ccc(F)cc2)N2CCOCC2)c(NC(=O)c2ccccc2)s1 (stereo not drawn),-1.1,67.5*,21.2,0.0,-6.9,-11.4
Cc1ccc(C(=O)Nc2cccc(-c3cnc4ccccc4n3)c2)cc1,1.9,-9.1,-11.0,-2.0,-0.2,-3.0
Cc1ccccc1Nc1nc(-c2sc(NC(=O)c3cccc(Cl)c3)nc2C)cs1,0.2,-25.4,37.2,0.0,43.6,-27.1
CC(C)Oc1cccc(C(=O)NC(=S)NCc2cccnc2)c1,3.0,-13.4,12.8,-3.0,1.9,-3.7
CCCCCn1c(NC(=O)c2ccco2)c(S(=O)(=O)c2ccc(C)cc2)c2nc3ccccc3nc21,56.2*,-1.9,29.5,-2.0,10.6,1.5
Cc1ccc(N(CC(=O)Nc2ccc3c(c2)OCCO3)S(C)(=O)=O)cc1,18.4,-31.7,6.9,0.0,-6.1,-0.3
CN(C)c1ncc(C2=C(Cl)C(=O)C(N3CCCC3)=C(Cl)C2=O)s1,0.3,60.8*,111.9*,85.0*,78.5*[fluorescence artefact?],53.1*[fluorescence artefact?]
Cc1sc2ncn(CC(=O)N3CCCCC3)c(=O)c2c1C,-10.9,-20.1,5.8,1.0,3.3,-3.8
Cc1noc(NS(=O)(=O)c2ccc(NC(=O)C(CC(C)C)N3C(=O)c4ccccc4C3=O)cc2)c1C (stereo not drawn),-2.4,-97.8,30.7,.,-3.5,-0.4
Cc1ccccc1N1CC(=O)N(c2ccccc2C)CC1=O,-15.8,-4.3,-1.1,0.0,3.2,6.4
CC(=O)c1cccc(NC(=O)C(Sc2ncnc3ccccc23)c2ccccc2)c1 (stereo not drawn),1.9,56.2*,-46.0,-4.0,-15.6,-1.1
